Data from PubChem BioAssay.
Activity calls are given as the source filed them.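 How the source made its calls, unless noted: active means inhibition above 20% together with a positive visual image hit; inconclusive means visual image hit but inhibition not above 20%; inactive means no visual image hit.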

Assays:
[1] = inhibitors of TNFa-induced NFkB p65 translocation, primary screen, imaging, HUVEC, MLSMR starter and 10KST1 sets (AID 438); details: HUVEC TNFa-induced p65 nuclear translocation; cell count: measured here: nuclei count (cytotoxicity indicator), at 2.08 µM; inhibition: at 2 µM, stronger effect = higher value, 0% TNFa-plus-vehicle, 100% no-TNFa wells;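 further: compound added about 3h40 before a 20 min TNFalpha stimulation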;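 on inhibition: signal is the nuclear over cytoplasmic p65 intensity ratio per well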
[2] = reduction of polyQ htt aggregates in cells – imaging, exon1htt(103Q)mCFP cells, high-content imaging, primary screen (AID 483;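 active means visual image review flags a hit and inhibition of aggregation exceeds 20%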;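 further: compound exposure lasted 3 days before fixation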;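 on nuclei count: percent of the per-plate median nuclei count of sample wells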); details: exon1htt(103Q)mCFP cell line, aggregate imaging, at 2 µM; inhibition of aggregation: stronger effect = higher value; nuclei count: measured here: cell count, toxicity
[3] = endothelial E-selectin expression blockers – imaging, HUVEC, immunofluorescence, MLSMR starter and 10KST1 sets, primary screen (AID 487;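 active means visually confirmed hit in the image check and inhibition above 20%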;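 on inhibition: signal is fraction of cell area covered by stained E-selectin grains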;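 on nuclei count: 100% = median nuclei count of all wells on the same plate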); details: HUVEC TNFalpha-induced E-selectin immunofluorescence imaging, at 2 µM; inhibition: stronger effect = higher value; nuclei count: measured here: cell number, toxicity
[4] = biological target: Voltage-gated potassium channel subunit beta-2 (Rattus norvegicus) (UniProt P62483); assay: inhibitors of rat Kvbeta2 reductase activity – biochemical, NADPH fluorescence, primary screen (AID 622;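 active means fluorescence slope higher than the sample average by over 3 SD, cut at about -0.22 in these data, passing the limit was not always enough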;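 further: slope of raw intensity against log time taken from 70 to 1610 s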); details: recombinant KvBeta, 4-cyanobenzaldehyde reduction, at 10 µM, stronger effect = higher value
[5] = biological target: Voltage-gated potassium channel subunit beta-2 (Rattus norvegicus) (UniProt P62483); assay: enhancers of rat Kvbeta2 NADPH turnover – biochemical, NADPH fluorescence, primary screen (AID 623;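 active means NADPH fluorescence slope more negative than the mean of all samples by about 3 SD, 99.7% confidence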;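 further: fluorescence intensity change per second fitted from 20 to 320 s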); details: Recombinant KvBeta, NADPH fluorescence decrease slope, 10 min; at 10 µM; stronger effect = lower value
[6] = biological target: Alpha-2C adrenergic receptor (Homo sapiens) (UniProt P18825); assay: compounds altering alpha2C-coupled GIRK flux – cell-based, HEK293 alpha2C/GIRK1/2, thallium flux, primary screen (AID 624;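 active means fluorescence slope after compound addition differing from the mean of all screened samples at 99.7% confidence, in either direction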;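 further: slope of fluorescence ratio to pre-addition baseline per second over 15 to 24 s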); details: thallium flux BTC fluorescence, at 10 µM, actives lie on both sides
[7] = blockers of RIG-like receptor reporter activation – cell-based, Sendai virus stimulus, luciferase, 10K MLSCN set, TLR/RLR signaling modifier project, primary screen (AID 602276;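 active means inhibition at or above 50% at 10 µM; inactive means inhibition below 50%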;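 further: firefly luciferase from ISG56 promoter only with Renilla not read in this screen; 0% = Sendai virus plus DMSO and 100% = medium plus DMSO without virus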); details: HEK293 RL24 IRF3 luciferase reporter, at 10 µM, stronger effect = higher value
[8] = TLR3 IRF3 reporter activation blockers – cell-based, poly I:C stimulus, luciferase, 10K MLSCN set, primary screen (AID 602277;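 active means inhibition of the reporter signal at or above 50%; inactive means inhibition below 50%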); details: HEK293-TLR3 RL24 IRF3 luciferase reporter, at 10 µM, stronger effect = higher value

Sequence of Voltage-gated potassium channel subunit beta-2 (Rattus norvegicus) (P62483 whole entry, looked up): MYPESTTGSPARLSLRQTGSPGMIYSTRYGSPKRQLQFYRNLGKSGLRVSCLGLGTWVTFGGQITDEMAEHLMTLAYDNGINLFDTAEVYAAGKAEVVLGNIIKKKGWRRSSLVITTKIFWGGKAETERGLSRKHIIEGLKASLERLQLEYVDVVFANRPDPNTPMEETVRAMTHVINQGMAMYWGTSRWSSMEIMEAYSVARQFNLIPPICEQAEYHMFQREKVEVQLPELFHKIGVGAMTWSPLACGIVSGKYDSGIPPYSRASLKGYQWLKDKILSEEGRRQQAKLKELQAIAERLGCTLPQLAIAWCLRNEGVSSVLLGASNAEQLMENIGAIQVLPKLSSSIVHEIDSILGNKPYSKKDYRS
Sequence of Alpha-2C adrenergic receptor (Homo sapiens) (P18825 whole entry, looked up): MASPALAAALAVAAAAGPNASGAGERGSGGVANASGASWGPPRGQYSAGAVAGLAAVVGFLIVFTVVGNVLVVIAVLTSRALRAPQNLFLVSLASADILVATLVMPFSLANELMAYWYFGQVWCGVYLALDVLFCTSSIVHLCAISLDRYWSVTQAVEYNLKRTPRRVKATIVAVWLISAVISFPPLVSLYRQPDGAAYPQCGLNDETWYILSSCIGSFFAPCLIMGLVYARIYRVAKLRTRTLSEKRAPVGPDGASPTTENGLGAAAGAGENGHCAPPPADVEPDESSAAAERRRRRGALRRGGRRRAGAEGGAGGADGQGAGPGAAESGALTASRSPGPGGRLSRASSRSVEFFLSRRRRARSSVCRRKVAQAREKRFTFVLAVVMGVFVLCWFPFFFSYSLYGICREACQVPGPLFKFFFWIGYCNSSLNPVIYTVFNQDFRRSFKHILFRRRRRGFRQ

SMILES | cell count [1] | inhibition [1] | inhibition of aggregation [2] | nuclei count [2] | inhibition [3] | nuclei count [3] | fluorescence slope [4] | NADPH fluorescence slope [5] | slope [6] | inhibition [7] | inhibition [8]
Cc1c(C)c2ccc(OC3CCCCC3=O)cc2oc1=O (stereo not given) | 573 | -9.2% (inactive) | -0.8% (inactive) | 120% | 38.5% (inactive) | 134% | -0.175 (inactive) | -2e-05 (inactive) | 0.0054 (inactive) | -2.48% (inactive) | -14.3% (inactive)
Nc1ccc(-c2ccc(N)cc2C(F)(F)F)c(C(F)(F)F)c1 | 510 | -15.4% (inactive) | -0.4% (inactive) | 96.5% | -3.6% (inactive) | 101% | -0.446 (inactive) | -9.4e-05 (inactive) | 0.00482 (inactive) | 16.9% (inactive) | 24% (inactive)
CCn1c(SCC(=O)Nc2ccc3c(c2)OCO3)nc2c(c1=O)SC(C)C2 (stereo not given) | 496 | 9.6% (inactive) | 4% (inactive) | 111% | 15.4% (inactive) | 95.3% | -0.561 (inactive) | -5e-05 (inactive) | 0.00661 (inactive) | -0.539% (inactive) | 16.9% (inactive)
CCOC(=O)N1CCC(NC(=O)c2ccc3c(c2)N(CC)CCS3)CC1 | 382 | -2.4% (inactive) | -22.2% (inactive) | 70.3% | -62.7% (inactive) | 114% | -0.0283 (active) | -5.8e-06 (inactive) | 0.00586 (inactive) | 12.8% (inactive) | 34.1% (inactive)
Cc1nnc(SC(=O)N2c3ccccc3Sc3ccccc32)s1 | 348 | 12% (inactive) | 39.8% (active) | 99.9% | 27.8% (inactive) | 107% | -0.31 (inactive) | -1.7e-05 (inactive) | 0.00696 (inactive) | 5.05% (inactive) | 65.9% (active)
COc1ccc(-c2nc(C)c(C(C)=O)n2O)cc1OC | 385 | 2.7% (inactive) | 3.6% (inactive) | 102% | -127% (inactive) | 106% | -0.355 (inactive) | -2.6e-05 (inactive) | 0.00569 (inactive) | -2.76% (inactive) | 10.1% (inactive)
CCOc1ccc(Cn2nnc(C(=O)Nc3ccc(OC)cc3OC)c2N)cc1 | 720 | -6.1% (inactive) | 7.2% (inactive) | 108% | -9.7% (inactive) | 106% | -0.49 (inactive) | -3.6e-05 (inactive) | 0.00559 (inactive) | -5.26% (inactive) | -8.45% (inactive)
COc1ccc(S(=O)(=O)NCc2ccc(C(=O)O)cc2)cc1 | 375 | 2.2% (inactive) | -11.9% (inactive) | 55.2% | -91.6% (inactive) | 93.9% | -0.624 (inactive) | -2.6e-05 (inactive) | 0.0062 (inactive) | 9.81% (inactive) | 17.1% (inactive)
COc1ccccc1C1/C(=C(/O)c2ccccc2)C(=O)C(=O)N1CC(C)C (stereo not given) | 430 | -3.3% (inactive) | -2% (inactive) | 112% | -43.1% (inactive) | 124% | -0.629 (inactive) | -2.2e-05 (inactive) | 0.00652 (inactive) | 11.4% (inactive) | 20.6% (inactive)
CC(C)(C)c1ccc(-c2nnc(SCCC#N)n2C2CCCC2)cc1 | 410 | 5.5% (inactive) | 10.8% (inactive) | 115% | -2.3% (inactive) | 97.3% | -0.483 (inactive) | -3e-05 (inactive) | 0.00637 (inactive) | -5.13% (inactive) | 10.8% (inactive)
O=c1oc2c3c4c(cc2cc1-c1nc2ccccc2[nH]1)CCCN4CCC3 | 451 | 5.9% (inactive) | 94.7% [may fluoresce] (active) | 112% | -25.7% (inactive) | 121% | -0.308 (inactive) | 1.6e-05 (inactive) | 0.00239 (inactive) | -24.1% (inactive) | -107% (inactive)
CCOc1ccc(NC(=O)CCN2CCN(c3ccccc3)CC2)cc1 | 696 | -6.4% (inactive) | 8.3% (inactive) | 101% | -44.6% (inactive) | 105% | -0.261 (inactive) | -1.2e-05 (inactive) | 0.00485 (inactive) | 20.2% (inactive) | 16.6% (inactive)
C=CCOC(=O)C1=C(C)NC(=O)NC1c1cn(-c2ccccc2)nc1-c1cccs1 (stereo not given) | 663 | -18.8% (inactive) | 13.7% (inactive) | 87.3% | -7.6% (inactive) | 110% | -0.332 (inactive) | -5.4e-05 (inactive) | 0.00533 (inactive) | 14.3% (inactive) | 14.3% (inactive)
Cc1ccc(C)c2[nH]c(=O)c(CCNC(=O)c3ccc(S(=O)(=O)N(C)C)cc3)cc12 | 596 | 4.3% (inactive) | 15% (inactive) | 125% | -14% (inactive) | 116% | -0.557 (inactive) | -4e-05 (inactive) | 0.00528 (inactive) | 3.79% (inactive) | 22.8% (inactive)
Cc1ccc(S(=O)(=O)Cn2nnnc2CN(Cc2ccco2)Cc2cccs2)cc1 | 324 | -1.6% (inactive) | 6.8% (inactive) | 108% | -85.1% (inactive) | 133% | -0.594 (inactive) | -4.2e-05 (inactive) | 0.00355 (inactive) | 7.14% (inactive) | 6.8% (inactive)
COc1ccc2cc(CN(CCO)C(=O)c3ccc(Br)cc3)c(=O)[nH]c2c1 | 333 | 5.3% (inactive) | -21.4% (inactive) | 119% | -33% (inactive) | 118% | -0.613 (inactive) | -4.6e-05 (inactive) | 0.00437 (inactive) | 11.6% (inactive) | 0.693% (inactive)
O=C(CCCn1c(=S)[nH]c2cc3c(cc2c1=O)OCO3)N1CCN(c2ccccc2F)CC1 | 402 | -9.1% (inactive) | -7.6% (inactive) | 99.5% | 0.1% (inactive) | 112% | -0.501 (inactive) | -4.7e-05 (inactive) | 0.00637 (inactive) | 8.7% (inactive) | -6.98% (inactive)
O=C(c1ccco1)N1CCN(S(=O)(=O)c2ccc(C3CCCCC3)cc2)CC1 | 400 | 7.2% (inactive) | -1.8% (inactive) | 102% | -44.9% (inactive) | 109% | -0.501 (inactive) | -3.8e-05 (inactive) | 0.00443 (inactive) | -0.0986% (inactive) | -28.6% (inactive)
CCOc1ccc(C2C(C(=O)OC)=CN(CCOC)C=C2C(=O)OC)cc1 | 298 | 6% (inactive) | -3.4% (inactive) | 105% | -6% (inactive) | 110% | -0.141 (inactive) | -8.2e-06 (inactive) | 0.00651 (inactive) | -9.2% (inactive) | 7.51% (inactive)
Cc1cc(C)cc(Nc2ncc3c(n2)CC(c2ccco2)CC3=O)c1 (stereo not given) | 465 | -18.3% (inactive) | -14.3% (inactive) | 106% | -88% (inactive) | 114% | -0.385 (inactive) | -3e-05 (inactive) | 0.00418 (inactive) | 14.2% (inactive) | -2.34% (inactive)
CCCCn1c(SCC(=O)Nc2ccc(OC)cc2)nc2ccc(N3CCOCC3)cc2c1=O | 508 | -0.6% (inactive) | 20.8% (inactive) | 44.4% | -3.4% (inactive) | 103% | -0.407 (inactive) | 6.3e-06 (inactive) | 0.00425 (inactive) | 11.2% (inactive) | 13.1% (inactive)
CC(=O)Nc1ccc(-c2nn[nH]n2)cc1Cl | 630 | -10.7% (inactive) | -3% (inactive) | 69.9% | 0.8% (inactive) | 97.8% | -0.546 (inactive) | -2.3e-05 (inactive) | 0.00431 (inactive) | 13.2% (inactive) | 12.5% (inactive)
CCOc1ccc2c(c1)n(CO)c(=S)n2CO | 677 | -26.5% (inactive) | 4.4% (inactive) | 68.8% | 15.1% (inactive) | 105% | -0.498 (inactive) | -4.8e-05 (inactive) | 0.00378 (inactive) | 16.9% (inactive) | 19.4% (inactive)
COc1ccc(NC(=O)C2CCCCN2S(=O)(=O)c2ccc(F)cc2)cc1 (stereo not given) | 630 | 3.7% (inactive) | 27.3% (inactive) | 76.6% | -67.7% (inactive) | 105% | -0.584 (inactive) | -2.4e-05 (inactive) | 0.00664 (inactive) | 15.6% (inactive) | 42.2% (inactive)
CC(=O)c1ccc(NC(=O)c2cc(CC(C)C)on2)cc1 | 572 | -2.3% (inactive) | 23.3% (inactive) | 97.8% | -3% (inactive) | 104% | -0.606 (inactive) | -2.3e-06 (inactive) | 0.00654 (inactive) | -32.2% (inactive) | -78% (inactive)
